Laboratory results reported in the supplement of paper PMC10849652.
Targets with a hit are over-represented here; the source holds about 7,900 in all. About 0.6% of all pairs of compound and target were hits.

Experiments:
Assay in all cases: log2 fold change, soluble protein after heating vs DMSO (PISA); higher = thermal stabilisation; K562 cells, 10 uM, 30 min; active = over 0.2 and 3.5 SD of the protein, either way, in both replicates (recomputed)
[1] = compound: CN1CCN(CCOc2cc(OC3CCOCC3)c3c(Nc4c(Cl)ccc5c4OCO5)ncnc3c2)CC1 [saracatinib]
How it was run: (§1)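 Soluble protein was quantified by TMTpro 16plex LC-MS/MS after channel sums were equalised. It was obtained as the supernatant after 21,000xg for 90 min from pooled aliquots of K562 cells (2×10^6 cells/mL, 10 μM compound, 30 min) heated for 3 min across 48°C-58°C and extracted in PBS with 0.5% NP-40 at 4°C. Thermal stability values are relative to control samples and come from duplicates. They are given as log2 fold changes.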

[2] = compound: CN1CCN(c2nc(C3=C(c4c[nH]c5ccccc45)C(=O)NC3=O)c3ccccc3n2)CC1 [sotrastaurin]
How it was run: as §1

[3] = compound: CN1CC[C@H](c2c(O)cc(O)c3c(=O)cc(-c4ccccc4Cl)oc23)[C@H](O)C1 [alvocidib]
How it was run: as §1

[4] = compound: CN1CCc2c(c3ccccc3n2Cc2ccc(C(=O)NO)cc2)C1 [Tubastatin A]
How it was run: as §1

[5] = compound: CNC(=O)C1=CC=CC=C1NC2=NC(=NC=C2Cl)NC3=C(C=C(C=C3)N4CCOCC4)OC
How it was run: as §1

[6] = compound: CNC(=O)c1ccc(Nc2ncc(C(F)(F)F)c(NCc3nccnc3N(C)S(C)(=O)=O)n2)cc1 [defactinib]
How it was run: as §1

[7] = compound: CNCc1ccc(-c2[nH]c3cc(F)cc4c3c2CCNC4=O)cc1 [rucaparib]
How it was run: as §1

[8] = compound: CNc1nc(-c2ccc3c(N)n[nH]c3c2)cc(N2C[C@@H](C(=O)NC3CCCCC3)CC[C@H]2C)n1
How it was run: as §1

[9] = compound: COC(=O)N[C@@H](C)CNc1nccc(-c2cn(C(C)C)nc2-c2cc(Cl)cc(NS(C)(=O)=O)c2F)n1 [encorafenib]
How it was run: as §1

[10] = compound: COC(=O)[C@H](CCSC)NC(=O)C1=C(C=C(C=C1)NC[C@H](CS)N)C2=CC=CC=C2
How it was run: as §1

[11] = compound: COC1=CC=C(C=C1)CN2C=CC3=C2C=C(C=C3)C(=O)NO
How it was run: as §1

[12] = compound: CON(C)C(=O)N1N=C(c2cc(F)ccc2F)S[C@@]1(CCCN)c1ccccc1 [filanesib]
How it was run: as §1

[13] = compound: CO[C@H]1C[C@@H]2CC[C@@H](C)[C@@](O)(O2)C(=O)C(=O)N2CCCC[C@H]2C(=O)O[C@H]([C@H](C)C[C@@H]2CC[C@H](n3cnnn3)[C@H](OC)C2)CC(=O)[C@H](C)/C=C(\C)[C@@H](O)[C@@H](OC)C(=O)[C@H](C)C[C@H](C)/C=C/C=C/C=C/1C [zotarolimus]
How it was run: as §1

[14] = compound: COc1cc(C(=O)O)ccc1NC(=O)[C@@H]1N[C@@H](CC(C)(C)C)[C@](C#N)(c2ccc(Cl)cc2F)[C@H]1c1cccc(Cl)c1F [idasanutlin]
How it was run: as §1

[15] = compound: COc1cc(Nc2ncc3c(n2)-c2ccc(Cl)cc2C(c2c(F)cccc2OC)=NC3)ccc1C(=O)O [alisertib]
How it was run: as §1

[16] = compound: COc1cc2nc(-c3cc(F)ccc3O)nc(N[C@@H]3CNC[C@H]3C(C)(C)O)c2cc1OC
How it was run: as §1

[17] = compound: COc1cc2ncnc(Nc3ccc(F)c(Cl)c3)c2cc1OCCCN1CCOCC1 [gefitinib]
How it was run: as §1

[18] = compound: COc1cccc2cc(-c3nc([C@H]4CC[C@H](C(=O)O)CC4)n4ncnc(N)c34)[nH]c12
How it was run: as §1

[19] = compound: CS(=O)(=O)CCNCc1ccc(-c2ccc3ncnc(Nc4ccc(OCc5cccc(F)c5)c(Cl)c4)c3c2)o1 [lapatinib]
How it was run: as §1

[20] = compound: CS(=O)(=O)N1CCN(Cc2cc3nc(-c4cccc5[nH]ncc45)nc(N4CCOCC4)c3s2)CC1 [pictilisib]
How it was run: as §1

Measured: log2 fold change

DHCR24 (UniProt Q15392)
active: [17] 1.05
inactive: [1] 0.761 | [2] 0.567 | [3] 0.002 | [4] 0.338 | [5] -0.094 | [6] -0.017 | [7] 0.561 | [8] 0.117 | [9] 0.001 | [10] 0.01 | [11] 0.061 | [12] -0.074 | [13] 0.013 | [14] -0.087 | [15] -0.123 | [16] 0.047 | [18] -0.038 | [19] 0.711 | [20] 0.055

CTSA (UniProt P10619)
inactive: [1] 0.056 | [2] 0.089 | [3] 0.04 | [4] -0.015 | [5] 0.06 | [6] 0.022 | [7] -0.041 | [8] 0.002 | [9] 0.057 | [10] 0.065 | [11] 0.01 | [12] -0.111 | [13] -0.024 | [14] 0.015 | [15] 0.029 | [16] 0.023 | [17] 0.1 | [18] 0.065 | [19] 0.045 | [20] 0.038

DCTN1 isoform 4 (UniProt Q14203)
inactive: [1] -0.126 | [2] -0.159 | [3] -0.083 | [4] 0.079 | [5] -0.056 | [6] -0.037 | [7] 0.227 | [8] 0.074 | [9] 0.083 | [10] -0.068 | [11] -0.007 | [12] 0.047 | [13] 0.095 | [14] 0.012 | [15] -0.045 | [16] 0.007 | [17] 0.042 | [18] -0.083 | [19] -0.007 | [20] -0.135

EEF1A1 (UniProt P68104)
UniProt P68104, sequence (P68104 whole entry, looked up): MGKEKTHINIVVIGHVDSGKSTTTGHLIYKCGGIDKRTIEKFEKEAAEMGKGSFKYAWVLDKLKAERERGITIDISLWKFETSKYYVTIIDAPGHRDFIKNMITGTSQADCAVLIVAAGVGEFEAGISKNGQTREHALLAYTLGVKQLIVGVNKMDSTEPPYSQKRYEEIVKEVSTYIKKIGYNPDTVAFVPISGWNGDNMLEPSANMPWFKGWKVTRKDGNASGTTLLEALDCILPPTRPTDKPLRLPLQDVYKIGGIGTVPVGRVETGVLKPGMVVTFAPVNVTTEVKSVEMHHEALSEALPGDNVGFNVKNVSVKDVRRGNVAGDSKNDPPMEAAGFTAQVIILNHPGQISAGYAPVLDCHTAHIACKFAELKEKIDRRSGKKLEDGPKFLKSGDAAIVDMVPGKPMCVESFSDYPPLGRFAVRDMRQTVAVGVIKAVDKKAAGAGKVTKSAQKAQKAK
active: [3] -0.885
inactive: [1] 0.093 | [2] -0.082 | [4] -0.096 | [5] 0.007 | [6] -0.079 | [7] 0.146 | [8] 0.102 | [9] -0.009 | [10] -0.059 | [11] 0.081 | [12] -0.119 | [13] 0.182 | [14] -0.086 | [15] -0.347 | [16] -0.216 | [17] -0.029 | [18] -0.034 | [19] 0.1

FAM241A (UniProt Q8N8J7)
UniProt Q8N8J7, sequence (Q8N8J7 whole entry, looked up): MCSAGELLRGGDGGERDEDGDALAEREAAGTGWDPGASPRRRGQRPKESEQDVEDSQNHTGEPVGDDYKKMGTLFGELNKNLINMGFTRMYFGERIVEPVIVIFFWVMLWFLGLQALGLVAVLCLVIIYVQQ
active: [2] -0.632 | [12] -0.828
inactive: [1] -0.012 | [3] -0.046 | [4] -0.035 | [5] 0.042 | [6] 0.013 | [7] 0.006 | [8] -0.003 | [9] -0.009 | [10] 0.03 | [11] 0.226 | [13] -0.045 | [14] 0.018 | [15] -0.038 | [16] 0.042 | [17] 0.044 | [18] -0.006 | [19] -0.038 | [20] 0

FAM122A (UniProt Q96E09)
inactive: [1] -0.005 | [2] -0.027 | [3] 0 | [4] 0.096 | [5] -0.09 | [6] -0.018 | [7] 0.015 | [8] 0.017 | [9] -0.016 | [10] 0.056 | [11] -0.05 | [12] -0.004 | [13] -0.038 | [14] 0.017 | [15] -0.068 | [16] -0.053 | [17] 0.019 | [18] 0.005 | [19] 0.018 | [20] 0.092

DDX46 (UniProt Q7L014)
inactive: [1] 0 | [2] -0.197 | [3] -0.157 | [4] 0.101 | [5] 0.054 | [6] -0.296 | [7] -0.125 | [8] 0.028 | [9] 0.05 | [10] -0.085 | [11] 0.109 | [12] -0.003 | [13] 0.046 | [14] 0.029 | [15] 0.434 | [16] 0.001 | [17] 0.041 | [18] -0.005 | [19] 0.026 | [20] 0.117

EIF4G3 isoform 3 (UniProt O43432)
inactive: [1] -0.076 | [2] -0.038 | [3] -0.018 | [4] -0.016 | [5] -0.019 | [6] 0.04 | [7] 0.519 | [8] -0.056 | [9] 0.031 | [10] -0.025 | [11] -0.15 | [12] 0.063 | [13] 0.002 | [14] 0 | [15] -0.003 | [16] -0.01 | [17] 0.032 | [18] -0.32 | [19] 0.142

DPP8 (UniProt Q6V1X1)
inactive: [1] -0.002 | [2] 0.175 | [3] 0.024 | [4] 0.003 | [5] -0.044 | [6] 0.082 | [8] -0.021 | [9] 0.026 | [10] 0.058 | [11] -0.089 | [12] 0.048 | [13] 0.028 | [14] -0.112 | [15] -0.01 | [16] 0.041 | [17] 0.042 | [18] 0.037 | [19] -0.077 | [20] 0.022
active: [7] -0.572

ERCC2 (UniProt P18074)
inactive: [1] -0.016 | [2] -0.035 | [3] -0.062 | [4] 0.051 | [5] -0.01 | [6] -0.094 | [7] -0.013 | [8] -0.027 | [9] 0.177 | [10] -0.005 | [11] -0.024 | [12] 0.018 | [13] 0.068 | [14] 0.063 | [15] 0.001 | [16] -0.061 | [17] -0.03 | [18] -0.021 | [19] 0.049 | [20] 0.042

DNTTIP2 (UniProt Q5QJE6)
UniProt Q5QJE6, sequence (Q5QJE6 whole entry, looked up): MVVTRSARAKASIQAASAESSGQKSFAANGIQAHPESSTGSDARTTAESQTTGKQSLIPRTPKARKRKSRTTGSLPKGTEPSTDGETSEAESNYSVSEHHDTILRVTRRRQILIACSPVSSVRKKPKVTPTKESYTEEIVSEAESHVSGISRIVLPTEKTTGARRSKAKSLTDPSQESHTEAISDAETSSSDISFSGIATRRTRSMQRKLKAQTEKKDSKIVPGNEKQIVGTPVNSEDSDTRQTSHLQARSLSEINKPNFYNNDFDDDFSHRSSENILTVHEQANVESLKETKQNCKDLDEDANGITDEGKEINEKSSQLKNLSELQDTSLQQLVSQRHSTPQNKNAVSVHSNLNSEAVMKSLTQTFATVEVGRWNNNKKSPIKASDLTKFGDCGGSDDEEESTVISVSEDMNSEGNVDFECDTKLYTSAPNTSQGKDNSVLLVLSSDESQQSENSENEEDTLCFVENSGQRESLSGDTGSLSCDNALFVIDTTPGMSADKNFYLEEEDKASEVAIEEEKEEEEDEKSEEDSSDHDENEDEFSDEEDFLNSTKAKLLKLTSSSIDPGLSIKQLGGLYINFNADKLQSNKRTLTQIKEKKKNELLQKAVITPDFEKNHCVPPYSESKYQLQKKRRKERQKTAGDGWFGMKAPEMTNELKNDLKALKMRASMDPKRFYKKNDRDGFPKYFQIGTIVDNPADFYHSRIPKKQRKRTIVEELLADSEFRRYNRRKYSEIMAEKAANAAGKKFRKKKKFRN
inactive: [1] -0.038 | [2] -0.104 | [3] -0.007 | [4] 0.145 | [5] 0.011 | [6] -0.131 | [7] 0.171 | [8] 0.03 | [9] 0.067 | [10] 0.121 | [11] -0.095 | [12] 0.217 | [13] 0.061 | [14] 0.267 | [15] -0.072 | [16] -0.09 | [17] -0.014 | [18] -0.002 | [19] 0 | [20] 0.008

DHX40 (UniProt Q8IX18)
UniProt Q8IX18, sequence (Q8IX18 whole entry, looked up): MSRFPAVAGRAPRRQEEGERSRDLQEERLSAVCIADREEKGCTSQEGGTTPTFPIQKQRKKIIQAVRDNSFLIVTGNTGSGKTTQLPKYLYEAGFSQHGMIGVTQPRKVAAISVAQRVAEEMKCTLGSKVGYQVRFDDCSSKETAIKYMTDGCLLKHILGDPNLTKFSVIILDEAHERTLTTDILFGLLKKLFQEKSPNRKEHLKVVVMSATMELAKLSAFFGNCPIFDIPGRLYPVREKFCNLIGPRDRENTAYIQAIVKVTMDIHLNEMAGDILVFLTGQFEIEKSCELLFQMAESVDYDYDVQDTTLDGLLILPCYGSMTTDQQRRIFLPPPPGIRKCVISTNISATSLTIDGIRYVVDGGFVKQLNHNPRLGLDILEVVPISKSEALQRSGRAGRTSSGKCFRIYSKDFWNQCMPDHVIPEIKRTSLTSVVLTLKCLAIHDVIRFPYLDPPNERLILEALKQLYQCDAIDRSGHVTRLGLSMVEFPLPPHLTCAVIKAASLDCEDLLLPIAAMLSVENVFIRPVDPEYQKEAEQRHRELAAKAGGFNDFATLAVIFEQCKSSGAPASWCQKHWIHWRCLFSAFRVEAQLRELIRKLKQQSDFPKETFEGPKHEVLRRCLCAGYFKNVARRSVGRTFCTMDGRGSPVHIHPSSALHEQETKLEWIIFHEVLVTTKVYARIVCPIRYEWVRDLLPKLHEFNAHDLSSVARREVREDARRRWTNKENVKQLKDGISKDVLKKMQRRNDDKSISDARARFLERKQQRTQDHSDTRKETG
inactive: [1] 0.069 | [2] -0.025 | [3] -0.052 | [4] 0.053 | [5] -0.043 | [6] -0.163 | [7] 0.087 | [8] 0.013 | [9] 0.068 | [10] -0.039 | [11] -0.025 | [12] 0.022 | [13] 0.008 | [14] 0.025 | [15] -0.146 | [16] -0.019 | [17] 0.31 | [18] -0.037 | [19] 0.039 | [20] -0.014

DAG1 (UniProt Q14118)
UniProt Q14118, sequence (Q14118 whole entry, looked up): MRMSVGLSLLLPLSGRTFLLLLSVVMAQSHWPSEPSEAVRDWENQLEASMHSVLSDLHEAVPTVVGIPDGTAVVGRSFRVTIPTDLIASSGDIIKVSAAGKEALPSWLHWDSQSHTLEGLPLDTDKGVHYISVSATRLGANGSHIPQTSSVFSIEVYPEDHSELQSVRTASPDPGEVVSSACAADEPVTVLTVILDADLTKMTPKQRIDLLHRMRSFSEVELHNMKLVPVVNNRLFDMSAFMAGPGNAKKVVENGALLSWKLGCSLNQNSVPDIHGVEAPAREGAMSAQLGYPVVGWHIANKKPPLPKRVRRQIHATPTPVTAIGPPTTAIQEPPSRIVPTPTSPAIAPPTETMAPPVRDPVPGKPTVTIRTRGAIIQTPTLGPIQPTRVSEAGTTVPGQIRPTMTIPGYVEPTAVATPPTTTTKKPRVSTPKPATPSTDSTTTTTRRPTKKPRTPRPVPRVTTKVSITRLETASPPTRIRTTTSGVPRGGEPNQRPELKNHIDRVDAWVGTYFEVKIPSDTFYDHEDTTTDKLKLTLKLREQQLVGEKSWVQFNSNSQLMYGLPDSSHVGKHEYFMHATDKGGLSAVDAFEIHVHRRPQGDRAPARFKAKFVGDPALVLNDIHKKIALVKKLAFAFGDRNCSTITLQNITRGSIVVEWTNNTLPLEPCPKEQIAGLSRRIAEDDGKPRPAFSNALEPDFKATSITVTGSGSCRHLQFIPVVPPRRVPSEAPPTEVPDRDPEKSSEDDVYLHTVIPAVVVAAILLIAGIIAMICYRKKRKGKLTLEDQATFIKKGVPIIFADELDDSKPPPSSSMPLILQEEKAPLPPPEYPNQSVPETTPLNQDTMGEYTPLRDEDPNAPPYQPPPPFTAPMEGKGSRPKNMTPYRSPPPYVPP
inactive: [1] -0.033 | [2] 0.1 | [3] -0.026 | [4] -0.021 | [5] -0.093 | [6] -0.032 | [7] -0.014 | [8] 0.052 | [9] 0.002 | [10] 0.007 | [11] 0.005 | [12] 0.054 | [13] -0.045 | [14] -0.047 | [15] -0.075 | [16] 0.105 | [17] 0.032 | [18] 0.082 | [19] -0.015 | [20] 0.115

FAM3A (UniProt P98173)
inactive: [1] 0.038 | [2] 0.001 | [3] -0.027 | [4] 0.045 | [5] 0.065 | [6] -0.035 | [7] 0.017 | [8] 0.075 | [9] 0.118 | [10] -0.041 | [11] -0.057 | [12] -0.022 | [13] 0.005 | [14] 0.007 | [15] 0.044 | [16] -0.021 | [17] 0.04 | [18] 0.066 | [19] 0.067 | [20] 0.055

FAM160B1 (UniProt Q5W0V3)
UniProt Q5W0V3, sequence (Q5W0V3 whole entry, looked up): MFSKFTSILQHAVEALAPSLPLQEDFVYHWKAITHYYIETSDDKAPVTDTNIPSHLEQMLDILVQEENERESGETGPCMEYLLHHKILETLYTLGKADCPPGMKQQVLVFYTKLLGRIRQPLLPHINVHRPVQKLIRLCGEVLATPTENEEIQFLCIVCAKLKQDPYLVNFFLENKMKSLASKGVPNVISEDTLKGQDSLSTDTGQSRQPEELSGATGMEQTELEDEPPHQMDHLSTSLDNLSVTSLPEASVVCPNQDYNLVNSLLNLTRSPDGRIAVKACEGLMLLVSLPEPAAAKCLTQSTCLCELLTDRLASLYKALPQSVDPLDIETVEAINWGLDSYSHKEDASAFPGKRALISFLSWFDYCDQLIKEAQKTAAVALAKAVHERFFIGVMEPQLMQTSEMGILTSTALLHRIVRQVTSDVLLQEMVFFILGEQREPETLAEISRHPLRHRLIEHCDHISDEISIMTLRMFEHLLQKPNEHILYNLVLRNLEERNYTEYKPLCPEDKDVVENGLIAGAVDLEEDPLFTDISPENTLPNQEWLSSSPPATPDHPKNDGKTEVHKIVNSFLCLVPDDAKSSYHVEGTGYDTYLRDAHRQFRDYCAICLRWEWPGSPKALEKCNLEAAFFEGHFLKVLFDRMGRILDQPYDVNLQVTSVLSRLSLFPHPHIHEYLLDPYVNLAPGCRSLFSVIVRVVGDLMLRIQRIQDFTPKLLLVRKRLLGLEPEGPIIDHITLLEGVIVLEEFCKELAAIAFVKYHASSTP
inactive: [1] -0.003 | [2] -0.071 | [3] -0.138 | [4] 0 | [5] -0.011 | [6] -0.01 | [7] -0.036 | [8] -0.007 | [9] -0.015 | [10] 0.072 | [11] 0.026 | [12] -0.145 | [13] 0.004 | [14] -0.053 | [15] -0.096 | [16] -0.092 | [17] 0.047 | [18] -0.027 | [19] 0.009 | [20] -0.009

DDB1 (UniProt Q16531)
UniProt Q16531, sequence (Q16531 whole entry, looked up): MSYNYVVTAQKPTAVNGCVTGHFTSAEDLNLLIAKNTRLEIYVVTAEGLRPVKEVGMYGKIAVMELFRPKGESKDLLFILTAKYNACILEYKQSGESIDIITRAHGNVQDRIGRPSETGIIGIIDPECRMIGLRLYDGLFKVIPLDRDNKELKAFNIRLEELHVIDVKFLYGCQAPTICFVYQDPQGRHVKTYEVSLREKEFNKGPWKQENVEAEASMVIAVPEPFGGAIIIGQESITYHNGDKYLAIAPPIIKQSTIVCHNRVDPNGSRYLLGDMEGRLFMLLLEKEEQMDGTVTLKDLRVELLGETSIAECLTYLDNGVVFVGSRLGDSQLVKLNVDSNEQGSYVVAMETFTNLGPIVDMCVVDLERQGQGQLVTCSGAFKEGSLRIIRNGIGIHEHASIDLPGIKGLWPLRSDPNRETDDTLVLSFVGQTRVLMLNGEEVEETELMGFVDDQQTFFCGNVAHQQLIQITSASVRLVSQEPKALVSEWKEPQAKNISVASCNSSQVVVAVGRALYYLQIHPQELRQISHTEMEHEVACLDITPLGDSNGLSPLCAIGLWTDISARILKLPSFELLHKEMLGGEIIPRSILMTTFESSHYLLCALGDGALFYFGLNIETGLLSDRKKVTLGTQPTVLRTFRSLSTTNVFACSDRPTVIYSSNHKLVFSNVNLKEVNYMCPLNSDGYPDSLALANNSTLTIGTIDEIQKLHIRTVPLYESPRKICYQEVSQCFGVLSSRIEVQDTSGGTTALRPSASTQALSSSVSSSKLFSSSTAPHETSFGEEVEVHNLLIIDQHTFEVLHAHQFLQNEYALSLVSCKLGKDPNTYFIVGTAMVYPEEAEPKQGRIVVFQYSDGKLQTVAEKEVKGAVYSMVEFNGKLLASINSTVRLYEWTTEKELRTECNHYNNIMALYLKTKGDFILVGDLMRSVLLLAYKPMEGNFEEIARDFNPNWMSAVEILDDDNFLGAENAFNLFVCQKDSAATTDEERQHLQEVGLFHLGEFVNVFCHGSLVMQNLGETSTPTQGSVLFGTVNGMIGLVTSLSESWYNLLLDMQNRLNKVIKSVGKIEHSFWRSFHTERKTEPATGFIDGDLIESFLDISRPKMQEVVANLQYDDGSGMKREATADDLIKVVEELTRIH
inactive: [1] 0.04 | [2] 0.04 | [3] 0.004 | [4] -0.025 | [5] 0.001 | [6] 0.002 | [7] -0.033 | [8] -0.035 | [9] 0.003 | [10] 0 | [11] -0.024 | [12] -0.015 | [13] -0.017 | [14] -0.029 | [15] -0.06 | [16] 0.006 | [17] -0.012 | [18] 0.061 | [19] -0.022 | [20] 0.025
